Measured values reported in PubChem BioAssay (Tox21).
Results filed as inconclusive are left out. Entries that show only a call come without a potency. Some compounds were tested as several samples or in several runs, with calls that do not always agree. Activity calls are given as the source filed them. Unless noted, calls follow the shape of the full dose curve.

Columns and labels:
[1] = Nuclear factor erythroid 2-related factor 2/antioxidant responsive element (Nrf2/ARE) small molecule agonists: qHTS cell viability counter screen in human keratinocytes (AID 1919968; active = well fitted curve in the direction sought with a large enough effect in the repeat runs; an effect the other way counts as inactive or inconclusive; also: nearly all actives have a fitted effect of over 55% in size; also: potency is read from the fitted curve at half-maximal effect)
Outline: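 After a 5 h attachment period, ARE-reporter keratinocytes were dosed with compounds in DMSO and then cultured 23 h at 37 C. Cell viability came from CellTiter-Fluor signal read after a further 1 h.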

[2] = Nuclear factor erythroid 2-related factor 2/antioxidant responsive element (Nrf2/ARE) small molecule agonists: luciferase reporter gene qHTS assay in human keratinocytes (AID 1919969); also: nearly all actives have a fitted effect of over 35% in size
[3] = target: Gonadotropin-releasing hormone receptor (Homo sapiens) (UniProt P30968); assay: Human gonadotropin-releasing hormone receptor (GnRHR) small molecule agonists, calcium flux assay in GnRHR-HEK293 cells (AID 1920063); also: nearly all actives have a fitted effect of over 35% in size
Gonadotropin-releasing hormone receptor (Homo sapiens), sequence (P30968 whole entry, looked up): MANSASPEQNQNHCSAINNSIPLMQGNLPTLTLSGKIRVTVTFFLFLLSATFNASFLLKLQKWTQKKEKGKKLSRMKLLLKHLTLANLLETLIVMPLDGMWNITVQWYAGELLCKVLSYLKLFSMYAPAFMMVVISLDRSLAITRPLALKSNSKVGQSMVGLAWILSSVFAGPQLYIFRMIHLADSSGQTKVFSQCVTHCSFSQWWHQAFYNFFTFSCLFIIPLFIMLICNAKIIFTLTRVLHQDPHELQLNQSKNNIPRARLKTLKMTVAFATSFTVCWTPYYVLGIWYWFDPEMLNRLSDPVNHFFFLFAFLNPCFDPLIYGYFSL
Outline: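 We seeded human GnRHR-expressing HEK293 cells for 18 hours, loaded them with calcium dye for an hour at 37 C, added test compounds, and recorded fluorescence intensity kinetically for three minutes.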

[4] = target: KiSS-1 receptor (Homo sapiens) (UniProt Q969F8); assay: Human kisspeptin (KISS1R) small molecule agonists, calcium flux assay in KISS1R-HEK293 cells (AID 1920064; active = well fitted curve in the direction sought with a large enough effect in the repeat runs; an effect the other way counts as inactive or inconclusive)
KiSS-1 receptor (Homo sapiens), sequence (Q969F8 whole entry, looked up): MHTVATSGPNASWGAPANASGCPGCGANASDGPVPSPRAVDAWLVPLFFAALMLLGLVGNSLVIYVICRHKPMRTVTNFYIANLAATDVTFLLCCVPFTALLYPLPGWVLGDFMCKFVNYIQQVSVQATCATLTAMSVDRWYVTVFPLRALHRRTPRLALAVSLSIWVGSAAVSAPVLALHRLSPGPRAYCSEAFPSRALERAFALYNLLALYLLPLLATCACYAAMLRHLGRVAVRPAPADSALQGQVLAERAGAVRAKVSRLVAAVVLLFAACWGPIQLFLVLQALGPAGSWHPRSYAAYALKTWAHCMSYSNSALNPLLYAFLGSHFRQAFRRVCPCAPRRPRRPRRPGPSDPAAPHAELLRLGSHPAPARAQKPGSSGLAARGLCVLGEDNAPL
Outline: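 Kinetic calcium assay, 1 s sampling over 3 min at Ex/Em 480/540, in HEK293 cells engineered with human KISS1R; compounds delivered in DMSO after 1 h dye loading.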

[5] = G protein-coupled receptor (GPCR) small molecule agonists, calcium flux assay: HEK293 wild type cell line counter screen (AID 1920065)
Outline: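 Calcium-sensitive dye, loaded 1 h at 37 C into cells cultured 18 h, reports compound-evoked calcium release as fluorescence (Ex/Em 480/540), measured over 3 min. Agonist mode; 15-point titrations, triplicate.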

[6] = p53 small molecule agonists, cell-based qHTS assay with human liver microsomes (AID 1963577)
Outline: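 p53RE-bla cells, 4,000/well, compound added after 5 h, with human liver microsomes 0.5 mg/mL and NADPH 0.5 mg/mL final; 16 h at 37 C, then LiveBLAzer 2 h RT, fluorescence.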

[7] = p53 small molecule agonists, cell-based qHTS assay with rat liver microsomes (AID 1963578)
Outline: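 p53RE-bla cells, 4,000/well, pre-incubated 5 h, then given compounds plus rat liver microsomes (0.5 mg/mL final) and NADPH (0.5 mg/mL final). Incubation 16 h at 37 C; beta-lactamase reporter read by LiveBLAzer fluorescence after 2 h at room temperature.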

[8] = p53 small molecule agonists, cell-based qHTS assay with human liver microsomes: qHTS cell viability counter screen (AID 1963579); also: nearly all actives have a fitted effect of over 45% in size
Outline: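 p53RE-bla cells, 4,000/well, dosed 5 hours after plating, with human liver microsomes (0.5 mg/mL final) plus NADPH (0.5 mg/mL final), 16 hours at 37 C. Viability read as CellTiter-Glo luminescence after 30 min at room temperature.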

[9] = p53 small molecule agonists, cell-based qHTS assay with rat liver microsomes: qHTS cell viability counter screen (AID 1963580); also: nearly all actives have a fitted effect of over 45% in size
Outline: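 Viability is assessed in parallel with the p53 reporter read: HCT-116 p53RE-bla cells receive compounds plus rat microsomes and NADPH (0.5 mg/mL final apiece), incubate 16 h at 37 C, and then CellTiter-Glo luminescence is recorded.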

[10] = p53 small molecule agonists, cell-based qHTS assay: qHTS cell viability counter screen (AID 1963581); also: nearly all actives have a fitted effect of over 45% in size
Outline: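 Following 5 h attachment, HCT-116 p53RE-bla cells took up compound for 16 h at 37 C; the reporter was read with B/G FRET substrate (2 h RT), and viability then via CellTiter-Glo ATP luminescence.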

[11] = p53 small molecule agonists, cell-based qHTS assay (AID 1963582; active = well fitted activation curve with a large enough effect in the signal ratio in the repeat runs, not every such curve was filed as active; the % refers to the signal ratio)
Outline: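 In this cell-based concentration-response screen, a p53 response element drives beta-lactamase; cells received DMSO-borne compounds after 5 h culture and were incubated a further 16 h before FRET substrate development.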

[12] = cAMP Responsive Elements (CRE) small molecule agonists, cell-based qHTS assay (AID 1963590)
Outline: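 A CRE-responsive beta-lactamase reporter in HEK 293T cells was used. Treatment ran 3 h at 37 C; detection used LiveBLAzer B/G FRET substrate for 2 h at room temperature.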

[13] = cAMP Responsive Elements (CRE) small molecule antagonists, cell-based qHTS assay (AID 1963591; active = well fitted inhibition curve with a large enough effect in the signal ratio in the repeat runs, not every such curve was filed as active; the % refers to the signal ratio)
Outline: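 HEK293T cells carrying a CRE-driven beta-lactamase reporter receive compound and NKH477 (0.25 uM final) for 3 h. Fluorescence from LiveBLAzer B/G FRET substrate is read after 2 h at room temperature.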

[14] = target: Beta-2 adrenergic receptor (Homo sapiens) (UniProt P07550); assay: Adrenergic beta2 receptor (ADRB2) small molecule antagonists, cell-based qHTS assay (AID 1963592); also: series mostly up to about 92 µM; nearly all actives have a fitted effect of over 50% in size
Beta-2 adrenergic receptor (Homo sapiens), sequence (P07550 whole entry, looked up): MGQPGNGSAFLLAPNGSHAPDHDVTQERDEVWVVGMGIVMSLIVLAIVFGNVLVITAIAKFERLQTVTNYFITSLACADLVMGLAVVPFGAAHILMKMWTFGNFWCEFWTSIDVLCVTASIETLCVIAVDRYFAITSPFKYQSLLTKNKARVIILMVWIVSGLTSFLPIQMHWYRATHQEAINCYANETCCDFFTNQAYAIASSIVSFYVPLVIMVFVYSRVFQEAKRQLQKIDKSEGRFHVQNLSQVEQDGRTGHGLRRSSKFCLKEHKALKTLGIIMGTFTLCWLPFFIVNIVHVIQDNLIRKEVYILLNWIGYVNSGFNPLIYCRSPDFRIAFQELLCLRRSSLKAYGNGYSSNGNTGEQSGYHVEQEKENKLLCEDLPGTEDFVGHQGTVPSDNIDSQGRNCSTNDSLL
Outline: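 Cells (CHO, stable ADRB2 overexpression) incubated 18-20hr at 37C; compounds added from DMSO; agonist mix (1nM isoproterenol, 100uM IBMX, 25uM Ro-20-1724) added; 0.5hr RT; d2-cAMP and anti-cAMP-cryptate added; 1hr RT; 665/615 nm read.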

[15] = target: D(2) dopamine receptor (Homo sapiens) (UniProt P14416); assay: Dopamine D2 receptor (DRD2) small molecule agonists, cell-based qHTS assay (AID 1963594); also: nearly all actives have a fitted effect of over 35% in size
D(2) dopamine receptor (Homo sapiens), sequence (P14416 whole entry, looked up): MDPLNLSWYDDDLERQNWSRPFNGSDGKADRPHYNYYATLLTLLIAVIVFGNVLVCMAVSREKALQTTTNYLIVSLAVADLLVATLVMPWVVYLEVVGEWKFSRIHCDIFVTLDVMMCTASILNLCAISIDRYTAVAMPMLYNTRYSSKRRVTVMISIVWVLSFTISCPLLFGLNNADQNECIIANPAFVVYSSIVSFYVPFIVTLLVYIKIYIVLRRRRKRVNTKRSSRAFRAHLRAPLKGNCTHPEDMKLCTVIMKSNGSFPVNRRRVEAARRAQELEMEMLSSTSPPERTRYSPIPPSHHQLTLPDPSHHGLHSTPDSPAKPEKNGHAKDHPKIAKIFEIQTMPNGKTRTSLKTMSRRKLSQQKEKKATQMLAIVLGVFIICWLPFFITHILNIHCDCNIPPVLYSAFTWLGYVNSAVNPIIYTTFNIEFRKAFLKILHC
Outline: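 HEK293 cells stably expressing human DRD2, pre-treated with PDE inhibitor Ro20-1724 (0.1 mM final) and compound 10 min at room temperature, then stimulated with NKH477 (200nM […]) for 30 min. cAMP read by HTRF (665/620 nm).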

[16] = target: D(2) dopamine receptor (Homo sapiens) (UniProt P14416); assay: Dopamine D2 receptor (DRD2) small molecule antagonists, cell-based qHTS assay (AID 1963595; active = well fitted inhibition curve with a large enough effect in the signal ratio in the repeat runs, with a control signal flat; the % refers to the signal ratio)
Outline: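 Antagonist mode in DRD2-HEK293 cells: after compound addition with 0.1 mM Ro20-1724, cells received quinpirole (12 nM) and NKH477 (200 nM) for 30 min at room temperature; HTRF cAMP read after 1 h detection.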

[17] = target: Beta-2 adrenergic receptor (Homo sapiens) (UniProt P07550); assay: Adrenergic beta2 receptor (ADRB2) small molecule agonists, cell-based qHTS assay (AID 1963593);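 also: CHO cells stably overexpressing human ADRB2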
Outline: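 CHO cells stably over-expressing ADRB2 were plated overnight at 37C, then dosed with compounds plus a stimulation mix containing 100uM IBMX and 25uM Ro-20-1724 for 0.5hr at room temperature. cAMP was measured by HTRF competition, 1hr.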

[18] = target: 5-hydroxytryptamine receptor 2A (Homo sapiens) (UniProt P28223); assay: 5-hydroxytryptamine receptor 2A (HTR2A) small molecule agonists, cell-based qHTS assay (AID 1963587); also: nearly all actives have a fitted effect of over 30% in size
5-hydroxytryptamine receptor 2A (Homo sapiens), sequence (P28223 whole entry, looked up): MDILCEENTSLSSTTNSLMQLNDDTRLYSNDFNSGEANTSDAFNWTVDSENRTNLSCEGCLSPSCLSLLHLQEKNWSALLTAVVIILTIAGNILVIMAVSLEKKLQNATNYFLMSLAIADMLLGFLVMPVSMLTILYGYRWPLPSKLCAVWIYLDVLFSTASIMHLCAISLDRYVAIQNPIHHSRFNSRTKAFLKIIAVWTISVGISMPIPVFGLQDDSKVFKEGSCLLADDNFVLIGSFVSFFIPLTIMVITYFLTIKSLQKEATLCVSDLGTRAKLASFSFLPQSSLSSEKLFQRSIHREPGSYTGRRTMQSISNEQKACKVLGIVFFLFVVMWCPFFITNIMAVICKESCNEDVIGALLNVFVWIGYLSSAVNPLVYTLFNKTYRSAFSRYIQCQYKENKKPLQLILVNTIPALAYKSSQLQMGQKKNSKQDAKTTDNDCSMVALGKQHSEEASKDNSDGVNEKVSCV
Outline: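 CHO cells stably expressing human HTR2A, plated 18 h, loaded with calcium dye 1 h at 37 C. Agonist mode: compounds added and intracellular calcium fluorescence recorded kinetically for 2 min at 1 sec intervals.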

[19] = target: Muscarinic acetylcholine receptor M1 (Homo sapiens) (UniProt P11229); assay: Cholinergic receptor muscarinic 1 (CHRM1) small molecule agonists, cell-based qHTS assay (AID 1963589); also: nearly all actives have a fitted effect of over 35% in size
Muscarinic acetylcholine receptor M1 (Homo sapiens), sequence (P11229 whole entry, looked up): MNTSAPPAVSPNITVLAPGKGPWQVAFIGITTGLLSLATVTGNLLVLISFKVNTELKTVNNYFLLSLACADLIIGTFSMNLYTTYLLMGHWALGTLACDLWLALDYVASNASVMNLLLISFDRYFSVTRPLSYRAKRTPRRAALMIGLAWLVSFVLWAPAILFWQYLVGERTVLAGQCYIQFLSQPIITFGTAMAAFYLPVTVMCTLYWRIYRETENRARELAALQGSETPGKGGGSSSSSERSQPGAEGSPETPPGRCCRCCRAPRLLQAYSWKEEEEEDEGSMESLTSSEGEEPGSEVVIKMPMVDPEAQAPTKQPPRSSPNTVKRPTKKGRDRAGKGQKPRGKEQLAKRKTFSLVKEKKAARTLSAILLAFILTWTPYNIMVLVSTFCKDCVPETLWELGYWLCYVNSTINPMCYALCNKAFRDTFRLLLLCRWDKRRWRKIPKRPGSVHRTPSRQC
Outline: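 Measures agonist-induced intracellular calcium rise. Stable human CHRM1 CHO line, 1 h dye load at 37 C, compounds from DMSO, kinetic fluorescence read.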

Row | SMILES | Potency [1] | Potency [2] | Potency [3] | Potency [4] | Potency [5] | Potency [6] | Potency [7] | Potency [8] | Potency [9] | Potency [10] | Potency [11] | Potency [12] | Potency [13] | Potency [14] | Potency [15] | Potency [16] | Potency [17] | Potency [18] | Potency [19]
1 | C[C@]12C=CC(=O)C=C1CC[C@@H]1[C@@H]2[C@@H](O)C[C@@]2(C)[C@H]1CC[C@]2(O)C(=O)CO | inactive | inactive | inactive | inactive | inactive | inactive | inactive | inactive | inactive | inactive | inactive | inactive | inactive | inactive | inactive | inactive | – | – | –
2 | CC[C@H](C)C(=O)O[C@H]1C[C@@H](C)C=C2C=C[C@H](C)[C@H](CC[C@@H]3C[C@@H](O)CC(=O)O3)[C@H]21 | 69.6 µM (active) and inactive | inactive | inactive | inactive | inactive | inactive | inactive | inactive | inactive | inactive | inactive | inactive | inactive | inactive | inactive | inactive | – | – | –
3 | OC[C@@H](O)[C@@H](O)[C@H](O)[C@@H](O)CO | inactive | inactive | inactive | inactive | inactive | inactive | inactive | inactive | inactive | inactive | inactive | inactive | inactive | inactive | inactive | inactive | inactive | – | –
4 | CC1(C)[C@@H]2CC[C@@]1(C)C(=O)C2 | inactive | inactive | inactive | inactive | inactive | inactive | inactive | inactive | inactive | inactive | inactive | inactive | inactive | inactive | inactive | inactive | inactive | – | –
5 | Cc1cc(=O)n(-c2ccccc2)n1C | inactive | inactive | inactive | inactive | inactive | inactive | inactive | inactive | inactive | inactive | inactive | inactive | inactive | inactive | inactive | inactive | inactive | – | –
6 | O=C(O)CC(O)C(=O)O (centres undefined) | inactive | inactive | inactive | inactive | inactive | inactive | inactive | inactive | inactive | inactive | inactive | inactive | inactive | inactive | inactive | inactive | inactive | inactive | inactive
7 | C=C(C)C(=O)OCCOC(=O)C(=C)C | inactive | inactive | inactive | inactive | inactive | inactive | inactive | inactive | inactive | inactive | inactive | inactive | – | inactive | inactive | inactive | – | inactive | inactive
